This note sets out measurements from paper PMC8384837, “Expanding the binding specificity for RNA recognition by a PUF domain”.

Common to all, as to experiment: yeast three-hybrid, YBZ-1, SC-Leu-His + 0.5 mM 3-AT, 4 days
What all share (details): tags: N-Gal4 AD-HA kept; label: inside an RPR1-promoter hybrid RNA with tandem MS2 sites; ssRNA

One experiment addresses PUM1 PUF domain R4-QFL (Homo sapiens, UniProt Q14671 828-1176, N971Q;H972F;Q975L). The procedure, abridged: (§1)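 Repeat regions from input (SC-Leu) and selection (SC-Leu-His + 0.5 mM 3-AT) plates were PCR-amplified and Illumina-sequenced after four days of growth. The cells were strain YBZ-1 with a LexA–MS2 coat fusion and a HIS3 reporter, co-expressing Pumilio-1 PUF domain libraries and matching RNA elements from a centromeric plasmid. The interaction score is the log change in variant frequency from input to selection, taken in log2 with a pseudocount of 1 for absent variants.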

The target in the next experiment is PUM1 PUF domain R4-SNA (Homo sapiens, UniProt Q14671 828-1176, N971S;H972N;Q975A). The procedure, abridged:
as §1

The target in the next experiment is PUM1 PUF domain R7-KCQ (Homo sapiens, UniProt Q14671 828-1176, S1079K;N1080C;E1083Q). The procedure, abridged:
as §1

For a further experiment, the target named is T1, PUM1 PUF domain R6-FWG (Homo sapiens, UniProt Q14671 828-1176, N1043F;Y1044W;Q1047G).
T1 sequence: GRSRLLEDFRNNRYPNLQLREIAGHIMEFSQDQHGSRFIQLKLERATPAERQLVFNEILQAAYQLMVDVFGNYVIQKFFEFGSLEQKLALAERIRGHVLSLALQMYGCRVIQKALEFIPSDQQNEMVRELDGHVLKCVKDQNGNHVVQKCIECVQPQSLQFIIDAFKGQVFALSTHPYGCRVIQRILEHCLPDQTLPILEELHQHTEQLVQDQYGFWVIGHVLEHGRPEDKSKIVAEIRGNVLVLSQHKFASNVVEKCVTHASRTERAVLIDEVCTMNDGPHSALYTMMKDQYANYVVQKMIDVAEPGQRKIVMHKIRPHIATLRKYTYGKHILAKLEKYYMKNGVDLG
The procedure, abridged:
as §1

A further experiment addresses T2, PUM1 PUF domain R6-PFE (Homo sapiens, UniProt Q14671 828-1176, N1043P;Y1044F;Q1047E).
T2 sequence: T1 sequence with F216P, W217F, G220E
The procedure, abridged: as §1

The target in another experiment is PUM1 PUF domain R5-KSI (Homo sapiens, UniProt Q14671 828-1176, C1007K;R1008S;Q1011I). The procedure, abridged: as §1
Another experiment concerns the target PUM1 PUF domain R5-KFR (Homo sapiens, UniProt Q14671 828-1176, C1007K;R1008F;Q1011R). The procedure, abridged: as §1
The target in the next experiment is PUM1 PUF domain R5-DYD (Homo sapiens, UniProt Q14671 828-1176, C1007D;R1008Y;Q1011D). The procedure, abridged:
as §1

The next experiment addresses PUM1 PUF domain R7-ENS (Homo sapiens, UniProt Q14671 828-1176, S1079E;E1083S). The procedure, abridged:
as §1

For a further experiment, the target named is PUM1 PUF domain R3-WWD (Homo sapiens, UniProt Q14671 828-1176, C935W;R936W;Q939D). The procedure, abridged: as §1

Changes are numbered by the printed parent chain.

As for “GGCUAGAACUAGUGGAUCCCCCGGCGCCCGGCGGCUCGAGCCCGGGUAAGUGUAUAUAGUCUGCAUGCCGCCGGGCGCCAUGCCUGCAGGUCGACUCUAGAAAACAUG”, the binding signal with PUM1 PUF domain R4-QFL is 4.92 log2 enrichment (interaction score); in the experiment with PUM1 PUF domain R4-SNA, 4.15 log2 enrichment (interaction score). With “GGCUAGAACUAGUGGAUCCCCCGGCGCCCGGCGGCUCGAGCCCGGGUAAGUCUAAAUAGUCUGCAUGCCGCCGGGCGCCAUGCCUGCAGGUCGACUCUAGAAAACAUG”, the binding signal with PUM1 PUF domain R7-KCQ was 4.46 log2 enrichment (interaction score). Consider “GGCUAGAACUAGUGGAUCCCCCGGCGCCCGGCGGCUCGAGCCCGGGUAAGUGAAAAUAGUCUGCAUGCCGCCGGGCGCCAUGCCUGCAGGUCGACUCUAGAAAACAUG”, for which the binding signal with PUM1 PUF domain R6-FWG is 2.45 log2 enrichment (interaction score). In the case of “GGCUAGAACUAGUGGAUCCCCCGGCGCCCGGCGGCUCGAGCCCGGGUAAGUGGAAAUAGUCUGCAUGCCGCCGGGCGCCAUGCCUGCAGGUCGACUCUAGAAAACAUG”, the binding signal in the experiment with PUM1 PUF domain R6-PFE was 2.11 log2 enrichment (interaction score).

“GGCUAGAACUAGUGGAUCCCCCGGCGCCCGGCGGCUCGAGCCCGGGUAAGUGUACAUAGUCUGCAUGCCGCCGGGCGCCAUGCCUGCAGGUCGACUCUAGAAAACAUG”: in the experiment with PUM1 PUF domain R4-SNA, the binding signal is 3.14 log2 enrichment (interaction score). For “GGCUAGAACUAGUGGAUCCCCCGGCGCCCGGCGGCUCGAGCCCGGGUAAGUGUCAAUAGUCUGCAUGCCGCCGGGCGCCAUGCCUGCAGGUCGACUCUAGAAAACAUG”, the binding signal is 3.85 log2 enrichment (interaction score) with PUM1 PUF domain R5-KSI, 5.4 log2 enrichment (interaction score) in the experiment with PUM1 PUF domain R5-KFR and 5.78 log2 enrichment (interaction score) with PUM1 PUF domain R5-DYD. With “GGCUAGAACUAGUGGAUCCCCCGGCGCCCGGCGGCUCGAGCCCGGGUAAGUUUAAAUAGUCUGCAUGCCGCCGGGCGCCAUGCCUGCAGGUCGACUCUAGAAAACAUG”, the figures for the binding signal with PUM1 PUF domain R7-KCQ and in the experiment with PUM1 PUF domain R7-ENS were 2.98 log2 enrichment (interaction score) and 4.45 log2 enrichment (interaction score), respectively. For “GGCUAGAACUAGUGGAUCCCCCGGCGCCCGGCGGCUCGAGCCCGGGUAAGUGUUAAUAGUCUGCAUGCCGCCGGGCGCCAUGCCUGCAGGUCGACUCUAGAAAACAUG”, the binding signal in the experiment with PUM1 PUF domain R5-KFR was 4.62 log2 enrichment (interaction score). Consider “GGCUAGAACUAGUGGAUCCCCCGGCGCCCGGCGGCUCGAGCCCGGGUAAGUGUAAGUAGUCUGCAUGCCGCCGGGCGCCAUGCCUGCAGGUCGACUCUAGAAAACAUG”, for which the binding signal in the experiment with PUM1 PUF domain R3-WWD was 5.41 log2 enrichment (interaction score). As for “GGCUAGAACUAGUGGAUCCCCCGGCGCCCGGCGGCUCGAGCCCGGGUAAGUGUAAAUAGUCUGCAUGCCGCCGGGCGCCAUGCCUGCAGGUCGACUCUAGAAAACAUG”, the binding signal with PUM1 PUF domain R5-KFR is 4.71 log2 enrichment (interaction score); with PUM1 PUF domain R5-DYD it was 1.97 log2 enrichment (interaction score); in the experiment with PUM1 PUF domain R4-SNA, 1.52 log2 enrichment (interaction score); in the experiment with PUM1 PUF domain R6-FWG, 3.61 log2 enrichment (interaction score).
